Shown are actives, neighbours in structure and some others; about 1.9% of the full set was active somewhere.
NSD2 inh: NSD2 histone methyltransferase inhibitors, primary screen, biochemical, AlphaScreen, single concentration, set 2; NSD2 peptide methylation, 120 min; Histone-lysine N-methyltransferase NSD2 (Homo sapiens), O96028; inhibition, % at 12.5 µM; 310,000 tested, 0.54% active; AID 743445, 2014; in the data active = inhibition above about 50%
Glyco luc inh: increase of ERlucT glycosylation luciferase signal, primary screen, N-linked glycosylation inhibitor project, D54 ERlucT cells, luminescence, set 2. AID 588692, 2011. reporter increase, % at 12.5 µM. 360,000 tested, 0.23% active. D54 ERlucT glycosylation luciferase reporter, 24 h; percent of 100 nM tunicamycin response;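 active = mean luciferase reporter signal, scaled so untreated is 0 and the glycosylation-blocking control 100, at or above a set limit in every replicate; inconclusive = mean reaches the limit but not every replicate does; inactive = mean below the limit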;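 also: luciferase carries N-glycosylation sites so blocking glycosylation raises the light; 0% = median of neutral control wells and 100% = median of 100 nM tunicamycin wells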
Pemphigus Ab inh: inhibitors of pemphigus antibody binding to DSG3, primary screen, biochemical, bead-based, flow cytometry, scFv-GFP | 310,000 tested, 0.48% active | binding (percent of control), % at 10 µM | Desmoglein-3 (Homo sapiens), P32926 | AID 588358, 2011 | DSG3-coupled beads, scFv-anti-DSG3-GFP binding; stronger effect = lower value;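 active = binding more than 3 SD below its plate's average and above zero; inconclusive = below that plate limit but binding exactly zero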;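 also: hits lower antibody fragment binding to DSG3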
Vif inh: HIV Vif self-association inhibitors, primary screen, imaging, HEK293T, single point. HEK293T cells, Vif self-association by quenched fluorescence, 24 h. inhibition, % at 7.49 µM. 340,000 tested, 0.35% active. AID 602346, 2012; in the data active = inhibition above about 50%, passing the limit was not always enough; inconclusive = no clear call, values can overlap the other calls; inactive = below about 31%
CaV13 FRET inh: Disruptors of the CACNA1D IQ motif to Ca2+-dependent inactivation inhibitor domain association, primary screening, Förster resonance energy transfer in intact living … | HEK cells, CFP/YFP FRET ICDI-IQ, plate reader, 10 min; percent FRET-ratio fall versus neutral wells | inhibition, % at 12.3 µM | 340,000 tested, 0.098% active;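 active = mean replicate inhibition of at least 30% and at least 1% of replicates passing that level; inconclusive = only one of the two criteria is met; inactive = neither criterion is met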;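 also: 0% = median of the neutral control wells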
ATG4B inh: ATG4B protease inhibitors, primary screen, biochemical, fluorescence, uHTS | ATG4B cleavage of LC3-PLA2, NBD-HPC fluorescence, 1 h | 340,000 tested, 0.51% active | AID 504462, 2011 | Cysteine protease ATG4B (Homo sapiens), Q9Y4P1 | inhibition, % at 8.33 µM; in the data active = inhibition above about 40%
Target sequence (Q9Y4P1 whole entry, looked up): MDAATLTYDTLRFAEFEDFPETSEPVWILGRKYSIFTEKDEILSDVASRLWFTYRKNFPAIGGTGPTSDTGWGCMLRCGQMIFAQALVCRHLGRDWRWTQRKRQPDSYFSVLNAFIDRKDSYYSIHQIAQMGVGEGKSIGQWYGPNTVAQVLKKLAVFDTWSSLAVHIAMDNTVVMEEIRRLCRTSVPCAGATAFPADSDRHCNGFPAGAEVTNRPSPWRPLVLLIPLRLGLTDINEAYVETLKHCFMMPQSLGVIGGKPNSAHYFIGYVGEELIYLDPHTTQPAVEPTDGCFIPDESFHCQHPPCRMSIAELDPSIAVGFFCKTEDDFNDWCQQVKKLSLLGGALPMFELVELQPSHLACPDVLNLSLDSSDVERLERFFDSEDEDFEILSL
* hit, by the source's call; ? = inconclusive; . = no result given.

SMILES | NSD2 inh | Glyco luc inh | Pemphigus Ab inh | Vif inh | CaV13 FRET inh | ATG4B inh
CCOc1ccc(N2C(=O)Nc3ccccc3C2(O)C(=O)N2CCN(c3ccccn3)CC2)cc1 (stereo not drawn) | -7 | 27* | 116 | -2 | -3 | 5
O=C1c2ccccc2C(=O)c2c(NCCCN(CCO)CCO)cccc21 | 29 | 116* | 107 | -8 | -6 | -8
CCC1(C)Cc2c(C#N)c(SC)nc(N3CCOCC3)c2CO1 (stereo not drawn) | -2 | -2 | 102 | 53* | -20 | -8
Nc1nc(CN2CCN(Cc3ccccc3)CC2)nc(Nc2ccc3c(c2)OCCO3)n1 | 0 | 47* | 111 | -4 | -3 | -8
O=C(Nc1ccc(C(=O)c2ccccc2)cc1)c1ccc(F)cc1 | 1 | . | . | . | . | .
CC1(Cc2ccc(Cl)cc2)C(=O)Nc2ccc(-c3cccnc3)cc21 (stereo not drawn) | 3 | -12 | . | -17 | -5 | .
O=C1CCCC2=C1C(c1ccc(Br)cc1)c1c([nH]c(=S)[nH]c1=O)N2 (stereo not drawn) | 0 | 2 | 96 | -3 | -6 | -2
CC1(C)Cc2nc3sc4c(=O)n(Cc5ccccc5)cnc4c3cc2CS1 | 14 | -2 | 79 | -6 | -4 | -2
COc1cc(/C=C/C=C2/CC/C(=C/C=C/c3ccc(O)c(OC)c3)C2=O)ccc1O | 1 | 1 | 36* | -14 | -6 | 28
Cn1cnc(C(=O)NCc2ccccc2)c1C(=O)NCc1ccccc1 | . | -1 | 70* | -8 | -5 | 6
C(=NN=Cc1c[nH]c2ccccc12)c1c[nH]c2ccccc12 | 1 | 3 | 103 | . | -6 | .
CC1CCN(Cc2nnnn2CCCC(=O)NCC(C)(C)N2CCOCC2)CC1 | -4 | 0 | ? | -3 | -2 | 2
CC(=NNC(=S)Nc1cccc(C)c1)c1ccccn1 | . | -8 | . | -3 | -8 | -8
CCNC(=O)C(Cc1ccccc1)NC(=O)OCc1ccccc1 (stereo not drawn) | 3 | 1 | 104 | -1 | -5 | -13
Nc1nc(Nc2ccccc2)sc1C(=O)c1ccccc1 | . | 29* | 105 | -17 | -3 | 0
O=C(O)C1Nc2c(O)cc(Cl)c([N+](=O)[O-])c2C2C=CCC12 (stereo not drawn) | . | -1 | 66* | . | -6 | 16
COc1ccc(C=O)cc1COc1ccccc1F | -2 | 0 | 99 | 3 | -5 | 8
CN(CC(=O)O/N=C(\N)c1ccc([N+](=O)[O-])cc1)S(=O)(=O)c1ccc2ccccc2c1 | -2 | 5 | 99 | 59* | -6 | -15
O=C(c1ccc(F)cc1)C1CCN(C(=O)Nc2ccccc2Cl)CC1 | . | 3 | 95 | -8 | 64* | 6
O=C1C(Cl)=C(Nc2ccccc2)C(=O)c2ccccc21 | 0 | -23 | 107 | 12 | -15 | -1
COc1cc2c(cc1OC)C(c1ccccc1)N(C(=O)c1ccccc1)CC2 (stereo not drawn) | 21 | 34* | 151 | -7 | -6 | -4
O=C(CCNC(=O)c1ccco1)Nc1ccc(OC(F)(F)F)cc1 | 4 | 1 | 94 | 111* | -4 | -1
COc1ccc(OC)c(C2=Nn3c(nnc3-c3cccc(OC(C)C)c3)SC2)c1 | 5 | -2 | 112 | -1 | -7 | -9
Cc1nc2c(C(=O)N3CCN(c4ccccn4)CC3)cnn2c(C)c1Cc1cccc(Cl)c1 | 1 | -1 | 104 | -4 | -6 | -1
CCOC(=O)c1cc(-c2ccccc2)sc1NC(=S)Nc1cc(C)ccn1 | -2 | 1 | . | 169* | . | -5
SMILES | NSD2 inh | Glyco luc inh | Pemphigus Ab inh | Vif inh | CaV13 FRET inh | ATG4B inh
COc1cccc(/C=N/NC(=O)c2cc(-c3cccn3C)n[nH]2)c1 | 5 | 4 | 96 | -7 | -9 | -5
O=C(O)c1[nH]c2ccccc2c1C(c1cc(Br)ccc1O)c1c(C(=O)O)[nH]c2ccccc12 | 27 | 4 | 114 | 22 | 144* | 34
Cc1cccn2c(=O)c3cc(C(=O)NC4CCCC4)c(=N)n(CCc4ccccc4)c3nc12 | -4 | 30* | 97 | 11 | 2 | -21
COc1ccccc1/C=N/Nc1nc(C)cc(=O)[nH]1 | 10 | -1 | 97 | -4 | 40* | .
Cc1ccc(CNC(=S)Nc2ccc(C)c([N+](=O)[O-])c2)cc1 | 0 | 3 | 107 | 8 | -2 | 8
C=CS(=O)(=O)c1c2cc(OC)ccc2nc2ccc(OC)cc12 | 3 | 53* | 67 | 1 | 8 | -4
O=C(CCn1c(=O)c2sccc2n(Cc2cc(=O)n3ccccc3n2)c1=O)NCc1ccco1 | 0 | 0 | 98 | 11 | -8 | 3
CC(C)(CC(=O)O)CC(=O)N1CCN(c2nc3ccc(Cl)cc3s2)CC1 | -3 | 3 | 117 | 6 | . | 0
O=C(NN1C(=O)/C(=C/C=C/c2ccco2)SC1=S)c1ccccc1O | . | -1 | 79 | 6 | -3 | 70*
CC1=CCC2C(=O)N(c3ccc4ccccc4n3)C(=O)C2C1 (stereo not drawn) | 0 | -1 | 108 | . | . | -2
COc1ccnc(N2CCN(c3ccc(Cl)cc3)CC2)c1C#N | -1 | -5 | 100 | -9 | -9 | 2
O=C(Nc1ccc(NC(=S)NC(=O)c2ccco2)cc1)c1ccc(Br)cc1 | 8 | 0 | 101 | 53* | -5 | .
Oc1ccc(Cl)cc1-c1cc(-c2ccccc2Cl)[nH]n1 | 1 | 1 | . | -2 | -6 | 35
CN(C)c1ccc(/C=C2\Oc3ccc(C#Cc4cccc(N)c4)cc3C2=O)cc1 | . | -4 | 216 | 63* | . | -6
Cc1ccc(NC(=O)c2nc[nH]c2C(=O)Nc2ccccc2F)cc1 | . | 5 | 105 | 90* | -5 | .

Screening data (PubChem BioAssay)
